This is an account of results in publication PMC7862700, “An all-to-all approach to the identification of sequence-specific readers for epigenetic DNA modifications on cytosine”.

What all share (assay): DAPPL (digital affinity profiling via proximity ligation, sequencing); 10 mM Tris-HCl pH 7.5, 50 mM NaCl, 1 mM DTT, 4% glycerol, room temperature, 30 min; GST-TFs on glutathione beads, 16-mer random dsDNA library, 0.1% formaldehyde crosslink after washing; high values mean tight binding
One assay has as its target T1, FEV (Homo sapiens, UniProt Q99581 1-238).
T1 sequence: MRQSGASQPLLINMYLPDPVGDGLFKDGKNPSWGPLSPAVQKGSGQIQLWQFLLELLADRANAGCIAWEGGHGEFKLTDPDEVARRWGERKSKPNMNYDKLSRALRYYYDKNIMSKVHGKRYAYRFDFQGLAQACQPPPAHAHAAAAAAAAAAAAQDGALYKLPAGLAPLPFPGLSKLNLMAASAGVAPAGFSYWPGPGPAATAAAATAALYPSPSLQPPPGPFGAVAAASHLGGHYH
Conditions: protein: recombinant; tags: N-terminal GST; dsDNA, one strand shown. The method in brief: (§1)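 Human transcription factors were made in yeast as GST fusions, captured on glutathione beads and barcoded with DNA. With a tag-only sample included, the pool was incubated with 200 nmole of a random double-stranded 16-mer DNA library in Tris/NaCl/DTT/glycerol buffer at room temperature for 30 min, then crosslinked with 0.1% formaldehyde after washing, ligated by proximity, amplified and sequenced. For binding signal, each hexamer's read frequency for a factor is divided by its frequency for the tag-only sample.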

For another assay, the target named is ETV5 (Homo sapiens, UniProt P41161 1-510). Conditions: protein: recombinant; tags: N-terminal GST; dsDNA, one strand shown. The method in brief: as §1
Sequence of ETV5 (P41161 whole entry): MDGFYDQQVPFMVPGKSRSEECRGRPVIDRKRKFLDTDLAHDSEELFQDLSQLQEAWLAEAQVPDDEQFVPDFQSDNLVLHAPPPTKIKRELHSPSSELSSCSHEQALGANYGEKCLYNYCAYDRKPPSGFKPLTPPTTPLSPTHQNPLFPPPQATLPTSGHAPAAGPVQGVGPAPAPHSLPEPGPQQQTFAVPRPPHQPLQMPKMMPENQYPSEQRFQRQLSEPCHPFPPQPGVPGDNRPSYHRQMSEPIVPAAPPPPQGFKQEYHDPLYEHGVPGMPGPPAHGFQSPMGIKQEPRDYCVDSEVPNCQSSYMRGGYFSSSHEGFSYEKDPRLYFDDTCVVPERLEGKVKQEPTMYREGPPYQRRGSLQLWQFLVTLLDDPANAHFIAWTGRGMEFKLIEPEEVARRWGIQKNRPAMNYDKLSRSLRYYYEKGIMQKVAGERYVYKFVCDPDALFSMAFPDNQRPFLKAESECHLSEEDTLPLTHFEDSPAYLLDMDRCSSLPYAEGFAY
The target in a further assay is HSF1 (Homo sapiens, UniProt Q00613 1-529). Conditions: protein: recombinant; tags: N-terminal GST; chain copies: 3; dsDNA, one strand shown. The method in brief: as §1
Sequence of HSF1 (Q00613 whole entry): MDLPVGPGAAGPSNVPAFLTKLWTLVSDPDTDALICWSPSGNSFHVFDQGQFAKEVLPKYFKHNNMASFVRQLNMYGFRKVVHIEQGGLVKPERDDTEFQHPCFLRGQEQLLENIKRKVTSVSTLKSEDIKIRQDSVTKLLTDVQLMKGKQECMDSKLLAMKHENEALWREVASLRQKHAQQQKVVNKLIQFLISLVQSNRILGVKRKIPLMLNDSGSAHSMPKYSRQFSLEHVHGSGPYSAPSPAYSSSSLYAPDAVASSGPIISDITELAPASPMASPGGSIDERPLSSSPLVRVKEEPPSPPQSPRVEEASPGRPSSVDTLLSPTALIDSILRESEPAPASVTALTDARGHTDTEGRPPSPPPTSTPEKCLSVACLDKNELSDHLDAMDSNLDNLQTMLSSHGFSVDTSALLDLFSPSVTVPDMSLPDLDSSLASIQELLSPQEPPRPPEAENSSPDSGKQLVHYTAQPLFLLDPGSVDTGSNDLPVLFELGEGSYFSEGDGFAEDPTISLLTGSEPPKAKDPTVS
The target in a further assay is T2, SPIC (Homo sapiens, UniProt Q8N5J4 1-248).
T2 sequence: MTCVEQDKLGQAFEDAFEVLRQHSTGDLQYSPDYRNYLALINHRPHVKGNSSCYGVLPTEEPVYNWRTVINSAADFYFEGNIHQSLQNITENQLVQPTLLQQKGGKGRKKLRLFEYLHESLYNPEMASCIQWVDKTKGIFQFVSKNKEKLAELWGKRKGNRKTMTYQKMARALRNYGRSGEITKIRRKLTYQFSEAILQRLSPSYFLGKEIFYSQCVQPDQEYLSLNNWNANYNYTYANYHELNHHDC
The settings on record: protein: recombinant; tags: N-terminal GST; dsDNA, one strand shown. The method in brief: as §1

For the next assay, the target named is ELF4 (Homo sapiens, UniProt Q99607 1-663). Conditions: protein: recombinant; tags: N-terminal GST; dsDNA, one strand shown. The method in brief:
as §1

The target in the next assay is T3, ELK4 (Homo sapiens, UniProt P28324-2 1-405).
T3 sequence: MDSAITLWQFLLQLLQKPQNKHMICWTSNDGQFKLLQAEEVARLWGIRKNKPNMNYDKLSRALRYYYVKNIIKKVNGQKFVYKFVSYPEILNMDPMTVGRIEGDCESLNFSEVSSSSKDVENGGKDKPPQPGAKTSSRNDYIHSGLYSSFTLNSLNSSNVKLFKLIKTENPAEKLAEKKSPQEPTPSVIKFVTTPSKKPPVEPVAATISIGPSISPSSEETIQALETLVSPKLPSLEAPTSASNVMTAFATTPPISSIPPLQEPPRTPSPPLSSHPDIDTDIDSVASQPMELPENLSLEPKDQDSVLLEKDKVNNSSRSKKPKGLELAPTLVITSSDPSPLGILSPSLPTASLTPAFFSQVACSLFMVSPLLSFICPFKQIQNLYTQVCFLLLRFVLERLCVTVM
The settings on record: protein: recombinant; tags: N-terminal GST; dsDNA, one strand shown. The method in brief:
as §1

For a further assay, the target named is T4, ETV2 (Homo sapiens, UniProt O00321 1-342).
T4 sequence: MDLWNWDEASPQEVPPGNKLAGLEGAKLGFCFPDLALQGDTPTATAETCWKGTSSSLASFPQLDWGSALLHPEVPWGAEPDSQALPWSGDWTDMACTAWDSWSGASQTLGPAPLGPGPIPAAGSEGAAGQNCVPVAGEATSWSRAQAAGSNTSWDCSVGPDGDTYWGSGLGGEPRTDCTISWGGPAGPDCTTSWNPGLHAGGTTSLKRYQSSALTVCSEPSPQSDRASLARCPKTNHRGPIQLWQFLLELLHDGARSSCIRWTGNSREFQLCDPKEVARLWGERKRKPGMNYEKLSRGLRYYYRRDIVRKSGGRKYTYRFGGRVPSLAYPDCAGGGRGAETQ
The settings on record: protein: recombinant; tags: N-terminal GST; dsDNA, one strand shown. The method in brief:
as §1

A further assay addresses T5, ELF3 (Homo sapiens, UniProt P78545 1-371).
T5 sequence: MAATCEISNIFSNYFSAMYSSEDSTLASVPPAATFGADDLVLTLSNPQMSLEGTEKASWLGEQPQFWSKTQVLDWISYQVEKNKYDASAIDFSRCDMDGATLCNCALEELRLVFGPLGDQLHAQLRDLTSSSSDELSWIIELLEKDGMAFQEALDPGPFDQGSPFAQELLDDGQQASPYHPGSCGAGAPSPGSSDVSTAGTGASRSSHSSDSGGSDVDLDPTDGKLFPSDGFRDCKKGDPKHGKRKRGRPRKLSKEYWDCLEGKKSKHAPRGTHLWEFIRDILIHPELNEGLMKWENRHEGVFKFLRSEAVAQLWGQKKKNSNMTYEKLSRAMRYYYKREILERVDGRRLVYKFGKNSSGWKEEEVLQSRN
The settings on record: protein: recombinant; tags: N-terminal GST; dsDNA, one strand shown. The method in brief: as §1

Another assay has as its target CRX (Homo sapiens, UniProt O43186 1-299). Conditions: protein: recombinant; tags: N-terminal GST; dsDNA, one strand shown. The method in brief:
as §1

The next assay deals with ETV1 (Homo sapiens, UniProt P50549 1-477). Conditions: protein: recombinant; tags: N-terminal GST; dsDNA, one strand shown. The method in brief: as §1
Sequence of ETV1 (P50549 whole entry): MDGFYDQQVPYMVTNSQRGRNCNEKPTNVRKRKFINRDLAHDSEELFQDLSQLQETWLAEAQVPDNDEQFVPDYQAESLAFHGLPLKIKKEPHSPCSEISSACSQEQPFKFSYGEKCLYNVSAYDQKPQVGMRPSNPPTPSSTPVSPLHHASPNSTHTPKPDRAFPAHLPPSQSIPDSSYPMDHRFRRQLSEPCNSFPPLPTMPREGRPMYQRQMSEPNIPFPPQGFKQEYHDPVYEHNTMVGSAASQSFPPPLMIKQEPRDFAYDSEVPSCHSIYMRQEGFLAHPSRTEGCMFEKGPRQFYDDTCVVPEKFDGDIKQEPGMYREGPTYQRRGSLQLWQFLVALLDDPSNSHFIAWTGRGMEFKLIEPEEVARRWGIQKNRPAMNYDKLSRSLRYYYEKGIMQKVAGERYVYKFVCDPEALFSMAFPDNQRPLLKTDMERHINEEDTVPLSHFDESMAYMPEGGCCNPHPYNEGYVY
The next assay concerns the target T6, ERF (Homo sapiens, UniProt P50548 1-548).
T6 sequence: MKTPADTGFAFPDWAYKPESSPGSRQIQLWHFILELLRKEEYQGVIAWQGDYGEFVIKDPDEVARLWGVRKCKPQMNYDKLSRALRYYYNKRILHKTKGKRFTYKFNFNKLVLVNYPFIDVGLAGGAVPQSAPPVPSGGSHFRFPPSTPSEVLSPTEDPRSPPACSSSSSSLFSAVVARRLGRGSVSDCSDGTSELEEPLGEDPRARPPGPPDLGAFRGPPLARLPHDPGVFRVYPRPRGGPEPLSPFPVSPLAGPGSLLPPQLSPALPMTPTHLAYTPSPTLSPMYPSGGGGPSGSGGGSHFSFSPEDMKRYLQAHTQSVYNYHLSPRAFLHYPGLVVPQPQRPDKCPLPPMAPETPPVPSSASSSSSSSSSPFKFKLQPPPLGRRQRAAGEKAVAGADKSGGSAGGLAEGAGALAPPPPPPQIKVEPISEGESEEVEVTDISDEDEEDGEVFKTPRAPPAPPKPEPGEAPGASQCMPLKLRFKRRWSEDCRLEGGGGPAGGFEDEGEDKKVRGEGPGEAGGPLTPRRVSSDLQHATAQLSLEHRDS
Conditions: protein: recombinant; tags: N-terminal GST; dsDNA, one strand shown. The method in brief: as §1

The target in the next assay is T7, ETV3L (Homo sapiens, UniProt Q6ZN32 1-361).
T7 sequence: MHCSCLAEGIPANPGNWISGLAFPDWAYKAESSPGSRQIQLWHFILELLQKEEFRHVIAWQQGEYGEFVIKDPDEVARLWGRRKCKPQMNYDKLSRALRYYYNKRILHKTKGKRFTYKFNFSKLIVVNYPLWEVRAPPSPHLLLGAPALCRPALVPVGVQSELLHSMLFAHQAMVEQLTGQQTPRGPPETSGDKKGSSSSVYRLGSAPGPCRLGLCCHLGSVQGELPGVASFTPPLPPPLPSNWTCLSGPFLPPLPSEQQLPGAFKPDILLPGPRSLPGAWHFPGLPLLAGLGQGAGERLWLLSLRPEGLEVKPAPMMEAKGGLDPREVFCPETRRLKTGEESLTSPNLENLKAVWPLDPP
The settings on record: protein: recombinant; tags: N-terminal GST; dsDNA, one strand shown. The method in brief: as §1

A further assay addresses T8, ETS2 (Homo sapiens, UniProt P15036 1-469).
T8 sequence: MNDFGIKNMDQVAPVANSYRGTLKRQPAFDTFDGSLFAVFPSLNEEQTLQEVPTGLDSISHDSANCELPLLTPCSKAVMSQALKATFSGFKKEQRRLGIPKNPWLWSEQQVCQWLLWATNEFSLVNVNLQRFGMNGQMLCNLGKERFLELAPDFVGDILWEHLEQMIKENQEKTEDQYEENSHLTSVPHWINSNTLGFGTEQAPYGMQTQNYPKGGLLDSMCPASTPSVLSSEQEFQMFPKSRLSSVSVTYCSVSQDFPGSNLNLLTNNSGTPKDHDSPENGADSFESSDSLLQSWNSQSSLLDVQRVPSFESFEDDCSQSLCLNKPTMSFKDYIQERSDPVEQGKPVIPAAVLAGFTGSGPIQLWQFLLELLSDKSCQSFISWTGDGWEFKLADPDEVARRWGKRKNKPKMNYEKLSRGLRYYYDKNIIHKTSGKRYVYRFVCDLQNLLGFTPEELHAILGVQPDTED
The settings on record: protein: recombinant; tags: N-terminal GST; dsDNA, one strand shown. The method in brief: as §1

A further assay deals with T9, SPDEF (Homo sapiens, UniProt O95238 1-335).
T9 sequence: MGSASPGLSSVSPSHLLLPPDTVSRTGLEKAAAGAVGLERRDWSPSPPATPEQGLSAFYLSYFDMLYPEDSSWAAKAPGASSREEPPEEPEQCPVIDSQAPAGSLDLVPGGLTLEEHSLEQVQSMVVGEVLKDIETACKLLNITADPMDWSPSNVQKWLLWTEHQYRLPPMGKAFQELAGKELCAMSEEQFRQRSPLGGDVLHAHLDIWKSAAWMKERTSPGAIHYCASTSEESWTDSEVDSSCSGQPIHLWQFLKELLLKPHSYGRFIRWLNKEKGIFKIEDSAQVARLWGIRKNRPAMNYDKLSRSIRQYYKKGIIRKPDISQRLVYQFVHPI
The settings on record: protein: recombinant; tags: N-terminal GST; dsDNA, one strand shown. The method in brief: as §1

In a further assay the target is T10, ETV7 (Homo sapiens, UniProt Q9Y603 1-341).
T10 sequence: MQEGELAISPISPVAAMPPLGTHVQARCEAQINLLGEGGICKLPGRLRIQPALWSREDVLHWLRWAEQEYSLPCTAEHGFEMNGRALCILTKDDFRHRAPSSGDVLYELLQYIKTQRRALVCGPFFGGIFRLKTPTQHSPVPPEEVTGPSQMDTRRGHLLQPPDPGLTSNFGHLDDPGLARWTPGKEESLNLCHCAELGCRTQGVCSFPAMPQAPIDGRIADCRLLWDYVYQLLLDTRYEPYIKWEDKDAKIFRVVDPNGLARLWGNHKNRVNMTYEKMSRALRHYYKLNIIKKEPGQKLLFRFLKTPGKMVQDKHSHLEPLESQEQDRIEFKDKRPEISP
Conditions: protein: recombinant; tags: N-terminal GST; dsDNA, one strand shown. The method in brief:
as §1

The target of another assay is T11, ELF5 (Homo sapiens, UniProt Q9UKW6-2 1-255).
T11 sequence: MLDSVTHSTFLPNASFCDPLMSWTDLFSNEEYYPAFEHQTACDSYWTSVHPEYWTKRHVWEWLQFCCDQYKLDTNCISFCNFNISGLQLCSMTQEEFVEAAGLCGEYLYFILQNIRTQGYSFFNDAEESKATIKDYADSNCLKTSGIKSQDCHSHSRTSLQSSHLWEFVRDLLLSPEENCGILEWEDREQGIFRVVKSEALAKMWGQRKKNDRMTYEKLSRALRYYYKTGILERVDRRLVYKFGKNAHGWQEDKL
The settings on record: protein: recombinant; tags: N-terminal GST; dsDNA, one strand shown. The method in brief:
as §1

The target in a further assay is T12, ETV3 (Homo sapiens, UniProt P41162-2 1-143).
T12 sequence: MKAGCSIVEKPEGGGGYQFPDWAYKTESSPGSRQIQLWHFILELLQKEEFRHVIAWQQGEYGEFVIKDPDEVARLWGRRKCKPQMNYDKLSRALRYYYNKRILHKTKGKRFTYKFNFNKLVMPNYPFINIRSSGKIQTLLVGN
Conditions: protein: recombinant; tags: N-terminal GST; dsDNA, one strand shown. The method in brief:
as §1

The next assay concerns the target ETV6 (Homo sapiens, UniProt P41212 1-452). The settings on record: protein: recombinant; tags: N-terminal GST; dsDNA, one strand shown. The method in brief: as §1

Sequence of ETV6 (P41212 whole entry): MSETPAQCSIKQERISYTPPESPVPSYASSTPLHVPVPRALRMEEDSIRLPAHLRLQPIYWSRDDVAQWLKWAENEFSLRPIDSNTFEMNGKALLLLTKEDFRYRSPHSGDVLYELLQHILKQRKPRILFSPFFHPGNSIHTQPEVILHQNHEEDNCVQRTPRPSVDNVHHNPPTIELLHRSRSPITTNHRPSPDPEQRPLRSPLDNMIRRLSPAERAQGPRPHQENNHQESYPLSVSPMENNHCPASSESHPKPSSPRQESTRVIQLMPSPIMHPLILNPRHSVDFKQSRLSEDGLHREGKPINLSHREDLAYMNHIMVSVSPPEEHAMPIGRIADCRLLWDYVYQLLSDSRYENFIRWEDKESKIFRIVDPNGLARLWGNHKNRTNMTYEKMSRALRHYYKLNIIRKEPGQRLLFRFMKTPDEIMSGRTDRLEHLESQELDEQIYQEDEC
Sequence of ELF4 (Q99607 whole entry): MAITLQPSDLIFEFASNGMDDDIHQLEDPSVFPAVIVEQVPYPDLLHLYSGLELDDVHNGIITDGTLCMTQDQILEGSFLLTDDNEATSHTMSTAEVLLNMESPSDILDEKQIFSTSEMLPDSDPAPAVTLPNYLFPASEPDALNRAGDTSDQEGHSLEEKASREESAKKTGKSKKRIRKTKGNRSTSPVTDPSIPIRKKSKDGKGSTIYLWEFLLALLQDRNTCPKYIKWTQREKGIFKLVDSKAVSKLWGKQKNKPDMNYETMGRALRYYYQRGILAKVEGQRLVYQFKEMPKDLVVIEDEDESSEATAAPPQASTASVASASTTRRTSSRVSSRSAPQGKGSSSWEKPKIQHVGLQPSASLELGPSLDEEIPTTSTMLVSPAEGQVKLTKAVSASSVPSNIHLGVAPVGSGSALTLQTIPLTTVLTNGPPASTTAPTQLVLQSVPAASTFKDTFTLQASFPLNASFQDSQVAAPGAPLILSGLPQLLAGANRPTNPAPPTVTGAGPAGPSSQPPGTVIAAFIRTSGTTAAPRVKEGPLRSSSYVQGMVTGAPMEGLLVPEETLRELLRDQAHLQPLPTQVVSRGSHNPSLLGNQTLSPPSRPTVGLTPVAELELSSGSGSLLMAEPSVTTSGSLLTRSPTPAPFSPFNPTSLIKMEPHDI
Sequence of CRX (O43186 whole entry): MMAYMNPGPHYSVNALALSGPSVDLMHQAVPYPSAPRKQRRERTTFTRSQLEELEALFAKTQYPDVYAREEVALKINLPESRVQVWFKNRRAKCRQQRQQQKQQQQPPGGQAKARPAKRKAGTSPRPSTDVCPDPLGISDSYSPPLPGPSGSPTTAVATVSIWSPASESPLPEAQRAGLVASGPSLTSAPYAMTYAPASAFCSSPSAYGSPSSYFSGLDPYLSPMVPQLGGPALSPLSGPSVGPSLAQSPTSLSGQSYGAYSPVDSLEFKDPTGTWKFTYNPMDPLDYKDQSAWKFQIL

As to CTACCT, the binding signal is 1.3 fold enrichment (6-mer frequency, TF over GST control) in the assay with FEV; 1.36 fold enrichment (6-mer frequency, TF over GST control) with ETV5; 1.15 fold enrichment (6-mer frequency, TF over GST control) with HSF1; 1.38 fold enrichment (6-mer frequency, TF over GST control) with SPIC; 1.46 fold enrichment (6-mer frequency, TF over GST control) with ELF4; 1.36 fold enrichment (6-mer frequency, TF over GST control) in the assay with ELK4. The binding signal in the assay with ETV2 is 1.54 fold enrichment (6-mer frequency, TF over GST control); with ELF3 it was 1.18 fold enrichment (6-mer frequency, TF over GST control); with CRX, 1.23 fold enrichment (6-mer frequency, TF over GST control); with ETV1, 1.54 fold enrichment (6-mer frequency, TF over GST control); with ERF it was 1.74 fold enrichment (6-mer frequency, TF over GST control); with ETV3L, 1.53 fold enrichment (6-mer frequency, TF over GST control). The binding signal with ETS2 was 1.45 fold enrichment (6-mer frequency, TF over GST control); in the assay with SPDEF, 1.45 fold enrichment (6-mer frequency, TF over GST control); with ETV7, 1.22 fold enrichment (6-mer frequency, TF over GST control); with ELF5, 1.59 fold enrichment (6-mer frequency, TF over GST control); with ETV3, 1.44 fold enrichment (6-mer frequency, TF over GST control); in the assay with ETV6, 1.51 fold enrichment (6-mer frequency, TF over GST control).
